Molecules are shown by their SMILES. In all, about 65,000 compounds went through this assay and about 2,100 (3.2%) showed an effect of 50% or more. The median lay at about -52%. This is one part of a sample in which strong results are shown more often than they occur.

In the assay the test system is Plasmodium falciparum. In words: Screen against P. falciparum Asexual Blood Stage (ABS), at 5uM. The note with it: tested at 5 uM. It counts as functional, Dd2.
Turning to `CCN(C)c1ncc2c(c1C(=O)O)CCN(C1CCOC1)C2` (centres undefined), the INHIBITION amounted to -4.54%.
As for `CN(C)CCN(C)C[C@H]1CN2CC[C@H]1C[C@@H]2CNC(=O)Nc1ccsc1`, the INHIBITION is listed as -49.3%.
As to `CCS(=O)(=O)N1CCc2c(COCCN(C)C)cncc2C1`, the INHIBITION is listed as -62.2%.
With `CC(O)CN1CCC(CNCc2cccc(Br)c2)CC1` (centres undefined), the INHIBITION was 87.8%.
As to `O=C(c1ccc(-n2ccnc2)nc1)N1CCN2CCCCC2C1` (centres undefined), the INHIBITION is listed as -56.6%.
As to `CC(C)c1ccc(CN2C(=O)C3(CCNCC3)Nc3ccccc32)cc1`, the INHIBITION came out at 82%.
Regarding `O=C(Nc1ccc(F)cc1)N1CCC(CO)(Nc2ccccc2)CC1`, the INHIBITION amounted to -40.85%.
Take `Cc1ccccc1CN(CCN(C)C)Cc1ccc(S(C)(=O)=O)cc1`: the INHIBITION is listed as 80.4%.
To `Cc1nc(NCCC23CCCN2CCC3)cc(C2CCNCC2)n1` belongs -50.1%.
To `CCC(C)CN1CCC(n2cc(C3CCCCC3)nn2)CC1` (centres undefined) belongs 77.1%.
To `Cn1cc(CN2CCC[C@]3(C[C@@H](Oc4ccccn4)CO3)C2)cn1` belongs -29.6%.
As to `O=C(c1cccnc1)N1C[C@@H]2OCCN(CCN3CCCC3)[C@@H]2C1`, the INHIBITION was -134%.
For `O=C(c1ccsc1)N1CCN2C[C@H](OCc3ccccn3)C[C@H]2C1` the value was -131%.
Turning to `CC(C)=CCN1CCN(C(=O)COc2ccccc2)[C@H]2CS(=O)(=O)C[C@H]21`, the INHIBITION is listed as -73.8%.
To `Cc1sc2nc(C(F)(F)F)nc(N3CCCN(C)CC3)c2c1C` belongs 76.1%; to `CC(C)c1nc(CC(=O)N2CCN(C)CC2c2ccccc2)cs1` (centres undefined), -16.5%.
Take `Cc1ccc(CN2CCO[C@@H]3[C@@H](OCc4cccnc4)CC[C@@H]32)o1`: the INHIBITION is listed as -89.9%.
For `Cc1cc(O)nc(C2CCCNC2)n1` (centres undefined) the value was -1.25%; for `CCCOc1ccccc1CN[C@@H]1CCC[C@H]1Cc1cc(C)no1`, 84.9%; for `Cc1cccc(-c2ncc(CNC(C)Cc3ccncc3)cn2)c1` (centres undefined), -115%.
To `COc1cccc(-c2nc(CNCCCn3cccn3)cs2)c1` belongs 76.3%; to `CN1CCCC1CNC(=O)CCCOc1ccc(Cl)cc1` (centres undefined), 78.2%.
To `CC(C)Nc1nc2c(c(NC3CC3)n1)CN(C(=O)Cc1ccsc1)CC2` belongs 75.6%; to `Cc1cc(-c2cnc(N3CCCC3)nc2C(C)C)on1`, 10.2%; to `Cc1ccc(CN2CCO[C@H]3[C@@H](OCc4cccnc4)CC[C@@H]32)o1`, 3.59%.
Regarding `COc1cccc(OC)c1CNC(Cc1ccsc1)c1ccc(C)cn1` (centres undefined), the INHIBITION is listed as 92.5%.
On to `CCOc1ccc(Br)cc1C1CCCN1` (centres undefined), for which the INHIBITION is listed as 72.9%.
Turning to `CCc1nnc(CN(C)C(=O)CN2CC(c3ccccc3)CC2=O)o1` (centres undefined), the INHIBITION was -112%.
`CC(O)CN1CCC(CNCc2cccc(Cl)c2)CC1` (centres undefined): the INHIBITION is given as 87.9%.
In the case of `c1cnc(N2CC[C@@H]3CN(Cc4ccncc4)CCO[C@@H]3C2)nc1`, the INHIBITION is -103%.
As for `COc1ccc(C2SCC(=O)Nc3n[nH]cc32)c(OC)c1OC` (centres undefined), the INHIBITION was -164%.
`Cc1cccc(CN2CC[C@H]3[C@H]2CCN3Cc2cnn(C)c2)n1`: the INHIBITION was -127%.
On to `CN(C)CC(=O)N1C[C@H]2CCC[C@@]2(COc2ccccn2)C1`, for which the INHIBITION is 84.9%.
In the case of `CS(=O)(=O)CC1(CNc2ccc(C#N)c(C(F)(F)F)c2)CC1`, the INHIBITION was -27%.
On to `COC[C@]12COC[C@H]1CN(Cc1cccnc1OC)C2`, for which the INHIBITION is listed as -130%.
For `Fc1cccc(CN2CCC(c3cc4ncccc4cn3)CC2)c1F` the value was 89.4%; for `Cc1cccc(N2CCC(NC(C)c3cccs3)CC2)n1` (centres undefined), -22.7%.
To `COc1ccccc1N1CCC(CNCc2ccc(C#N)cc2)C1` (centres undefined) belongs 94.1%; to `Cc1cc(CN2C[C@@H]3COC[C@]3(CNC(=O)c3ccco3)C2)no1`, -65.1%; to `CC(C)(C)C(=O)NCCNCc1ccc(Cl)c2cccnc12`, 77.7%.
For `c1ccc(CO[C@H]2CO[C@@]3(CCN(Cc4ccoc4)C3)C2)nc1` the value was 14.1%; for `CSc1ccc(-c2nc(CN3CCC(CN)C3)c(C)o2)cc1` (centres undefined), 83.05%.
For `CC(C)CN1C(=O)CO[C@@H]2CNC[C@H]21`, the INHIBITION is -4.26%.
As to `Fc1cccc(CN2CCOCC3(CCN(C4CCOCC4)C3)C2)c1` (centres undefined), the INHIBITION is 78.2%.
To `O=C(c1ccc(Cl)cc1-n1cnnn1)N1CCC2(CC1)OCCO2` belongs -52.7%.
For `CC(=O)N1CCC(CCNC(C)Cc2ccc(F)cc2)CC1` (centres undefined) the value was -0.762%; for `CCN(CC)S(=O)(=O)N1C[C@@H](c2ccccc2)[C@H]2[C@H]1CCCCCN2C`, 71.7%.
To `Cc1cccnc1CC(C)NC1CCSCC1` (centres undefined) belongs 23.6%; to `Cc1ccccc1-n1cc(C2=CCN(CCn3cc[nH]c3=O)CC2)cn1`, -111%.
Consider `Cc1cc(C)nc(Nc2ccc(C3CCCCN3)cn2)n1` (centres undefined), for which the INHIBITION was -64.1%.
For `O=C(NCC1CCC2(CCNCC2)O1)C1CC1` (centres undefined) the value was 47.7%.
For `COc1cccc(CNC(C)c2ccc(-n3ccnc3)cc2)c1O` (centres undefined) the value was 79.5%; for `CO[C@H]1CN(CC2CCOCC2)[C@@H]2CCCO[C@H]12`, -48.2%; for `CC[C@H]1CN2CC[C@H]1C[C@@H]2CNCc1ccc(OC)cc1`, 7%.

The values above are taken from ChEMBL document CHEMBL4513216, “Probing the Open Global Health Chemical Diversity Library for Multistage-Active Starting Points for Next-Generation Antimalarials” (ACS Infect Dis, 2020).
